High-throughput results as filed in PubChem BioAssay.
TDP1 cell CPT = qHTS for Inhibitors of human tyrosyl-DNA phosphodiesterase 1 (TDP1): qHTS in cells in presence of CPT; chicken DT40 Tdp1-/-;hTDP1 cells + 20 nM CPT, ATP luminescence, 48 h; Potency, µM (doses to about 46.2 µM), inactives show at the highest dose activity change, negative = growth inhibition, hits mostly inhibitors; 12% of 420,000 active; AID 686979, 2013; note: potency is the fitted concentration of half-maximal effect; nearly all actives have a fitted effect of over 55% in size
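Chicken DT40 Tdp1-/- cells stably complemented with human TDP1 were seeded at 400 cells/well in medium containing 20 nM camptothecin, exposed to pin-transferred compounds, and grown at 37 °C for at least 48 hr. Viability was read as ATP luminescence.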
DT40 TDP1 no CPT = qHTS for Inhibitors of human tyrosyl-DNA phosphodiesterase 1 (TDP1): qHTS in cells in absence of CPT. DT40 Tdp1-/- hTDP1 cells, no CPT, ATP luminescence, 48 h. Potency, µM (doses to about 46.2 µM), for the others: at the highest dose activity change, negative = growth inhibition, most hits filed as inhibitors. 15% of 420,000 active. AID 686978, 2013; note: potency is the fitted concentration of half-maximal effect; nearly all actives have a fitted effect of over 55% in size
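Camptothecin absent (DMSO only). Human TDP1-complemented DT40 knockout cells, 400 cells/well, 37 °C for minimum 48 hr; ATP measured via CellTiter-Glo, 30 min dark incubation, luminescence.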
HT1080 IDH1KD tx = qHTS for induction of synthetic lethality in tumor cells producing 2HG: qHTS for the HT-1080-IDH1KD cell line; HT-1080 IDH1 knockdown viability, ATP luminescence, 48 h; Potency, µM (series often up to 46.1 µM), inactives show top-dose activity, negative = toxicity, hits mostly cytotoxic; 2% of 360,000 active;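 note: potency is the fitted concentration of half-maximal effect; 0% = DMSO wells and -100% = cell-free medium wells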
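CellTiter-Glo luminescence after 48 h compound exposure at 37 degrees C of IDH1-knockdown HT-1080 cells in 5% FBS RPMI. %Activity scaled between DMSO wells and cell-free media wells, with curves fitted and assigned curve classes.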
HT1080-NT tox = qHTS for induction of synthetic lethality in tumor cells producing 2HG: qHTS for the HT-1080-NT fibrosarcoma cell line. HT-1080-NT fibrosarcoma viability, CellTiter-Glo ATP luminescence, 48 h. Potency, µM (top dose mostly 46.1 µM), inactives show at the top dose activity, negative = less viability, hits mostly cytotoxic. AID 686970, 2013. 1.6% of 360,000 active;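 note: NT is the 2HG producing partner of a matched IDH1 knockdown line; potency is the fitted concentration of half-maximal effect; 0% = DMSO-treated cells and -100% = media-only wells without cells; nearly all actives have a fitted effect of over 55% in size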
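Read-out is CellTiter-Glo luminescence after 10 minutes at room temperature, following 48 hours' compound treatment of HT-1080-NT cells (750 cells/well, RPMI, 5% FBS, 37 degrees C).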
ELG1 repair inh = qHTS screen for small molecules that inhibit ELG1-dependent DNA repair in human embryonic kidney (HEK293T) cells expressing luciferase-tagged ELG1; Potency, µM (series often up to 46.1 µM), for the others: at the top dose activity change, negative = inhibition, usual class: inhibitors; AID 504467, 2011; HEK293T ELG1-luciferase reporter, luminescence, 16 h; DNA damage induced by 5-fluorouridine; 2.3% of 330,000 active; note: potency is the fitted concentration of half-maximal effect; nearly all actives have a fitted effect of over 55% in size
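In this reporter screen, reduction of luminescence relative to DMSO vehicle indicated activity. Compounds and 5-fluorouridine were added together to 2,000 cells per well, incubated for 16 hr at 37 °C, then developed with ONE-Glo.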
IL-1B inflam inh = qHTS for Inhibitors of Inflammasome Signaling: IL-1-beta AlphaLISA Primary Screen | 4.7% of 360,000 active | activity change, % at 57.5 µM | THP-1 LPS/ATP IL-1B secretion, AlphaLISA, 16 h; stronger effect = lower value; in the data active = activity change below about -50%; inconclusive = mostly about -30% to -49%
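THP-1 cells pretreated 1 hr with compounds (up to 57.5 uM final), then stimulated with LPS (250 ng/mL final) plus ATP (1.25 mM final); secreted IL-1B measured by AlphaLISA after 16 hr, decreased signal indicating inhibition.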
The depositor's hits bear a star; ? = inconclusive; / = no result shown; [ ] = dose if it differs, or a comment. Shown are actives, neighbours in structure and some others; about 19% of the full set was active somewhere. Unless noted, calls come from the whole dose curve; as a rule, active = well fitted curve in the direction sought with a large enough effect; inconclusive = small, poorly fitted or top-dose-only effect, or another doubt; inactive = no such curve, though single readings can be large; an effect the other way counts as inactive or inconclusive. Unless noted, % is set by controls: 0 for no effect and ±100 for the full control effect.

SMILES	TDP1 cell CPT	DT40 TDP1 no CPT	HT1080 IDH1KD tx	HT1080-NT tox	ELG1 repair inh	IL-1B inflam inh
O=c1[nH]nnc2cc(Cl)ccc12	15%	-7%	12%	8%	/	7
CCOC(=O)c1c(C)[nH]c(C)c1S(=O)(=O)NCC(=O)Nc1ccc(C)cc1C	-25%	-13%	/	/	/	/
Cc1ccc(C)c(S(=O)(=O)NCc2ccc(C(=O)N3CCN(c4ccccc4)CC3)cc2)c1	?	?	-5%	-2%	?	-63*
COc1cc(CN2C[C@@H](CO)O[C@@H](n3cnc4c(Nc5ccccc5)ncnc43)C2)cc(OC)c1OC	?	?	23%	29%	/	20
CCOC(=O)c1c(NC(=O)COc2cccc(C)c2C)sc2c1CCC(CC)C2 (configuration not stated)	8%	-15%	/	/	/	/
Cc1c([N+](=O)[O-])nnn1-c1cc(Cl)cc(Cl)c1	-12%	?	-4%	15%	-2%	10
O=C(CSc1oc(-c2ccccc2)nc1S(=O)(=O)c1ccccc1)c1ccccc1	12µM*	15µM*	/	/	/	/
COc1ccccc1OCCNC(=O)c1ccccc1C	-15%	-8%	-20%	-12%	?	-21
CCN(CC(=O)NCc1cccs1)CC(=O)Nc1cccc(S(N)(=O)=O)c1	-7%	22%	-2%	0%	9%	-1
O=C(c1ccccc1F)N1CCN(c2ccc([N+](=O)[O-])c(NCC3CCCO3)c2)CC1 (configuration not stated)	?	18µM*	-1%	-3%	?	-17
CCOC(=O)c1sc(NC(=O)CSc2nc3c(c(=O)n2-c2ccc(C)cc2)SCC3)c(C(=O)OCC)c1C	3%	-6%	9%	-6%	26%	-11
O=C1CCc2cc(S(=O)(=O)Nc3ccccc3)cc3c2N1CCC3	-19%	-22%	-1%	-8%	-14%	21
NCCn1oc(=O)[nH]c1=O	-2%	0%	/	/	/	/
CCOC(=O)c1c(C)oc2c1c(C=NCc1ccccn1)c(O)c1ccccc12	0.92µM*	1.2µM*	-13%	-5%	18µM*	-94*
COc1cccc(CSc2nc3ccncc3[nH]2)c1	?	18µM*	-25%	-27%	?	4
CC(C)C1C(=O)N(Cc2cn(CC3CCCCC3)nn2)CCS(=O)(=O)N1Cc1ccc(-c2ccncc2)cc1 (configuration not stated)	-30%	?	-14%	-26%	/	-8
Cn1c(=O)n(C)c2cc([N+](=O)[O-])c(N3CCN(C(=O)c4ccccc4)CC3)cc21	15µM*	18µM*	3%	-4%	-17%	10
CN(C)c1ccc(/C=C/c2ccnc3c2ccc2c(/C=C/c4ccc(N(C)C)cc4)ccnc23)cc1	-14%	0%	/	/	/	/
CN1C(=O)C(O)(CC(=O)c2ccc3c(c2)OCO3)c2ccccc21 (configuration not stated)	-22%	-21%	-3%	9%	6%	3
CCn1c(SCC(N)=O)nc2sc3c(c2c1=O)CCN(C)C3	23µM*	13µM*	-3%	4%	?	0
COc1ccc(-c2cc(C(=O)O)nc3ccc4ccccc4c23)cc1OC	-3%	8%	20%	21%	?	-4
C=CCn1c(=N)n(CC(=O)c2cccc([N+](=O)[O-])c2)c2ccccc21	?	?	0%	-18%	-6%	12
COc1ccc(/C=C/C(=O)Nc2nc(-c3cccs3)ns2)cc1	?	18µM*	/	/	/	/
COc1cc(-c2nnc(SCC(=O)c3cc(C)n(CC4CCCO4)c3C)o2)cc(OC)c1OC (configuration not stated)	21µM*	?	-6%	-2%	?	45
Fc1ccc2nc(Nc3nc4c(F)cccc4s3)sc2c1	?	?	?	-29%	?	0
SMILES	TDP1 cell CPT	DT40 TDP1 no CPT	HT1080 IDH1KD tx	HT1080-NT tox	ELG1 repair inh	IL-1B inflam inh
CCn1cc(C(=O)NCc2ccccc2)c(=O)c2cc(S(=O)(=O)N3CCOCC3)ccc21	-21%	-12%	/	/	/	/
CC1(C(=O)NS(=O)(=O)c2ccc(Cl)cc2)CCN1C(=O)CCc1ccccc1 (configuration not stated)	?	-8%	1%	?	/	3
Cc1ccc2c(c1)N(C(=O)CCC(=O)Nc1ccc(F)cc1F)CC(C)O2 (configuration not stated)	5.2µM*	7.3µM*	/	/	/	/
Cc1ccc(NC(=O)c2c(C)oc3ccc(O)c(CN4CCCCCC4)c23)cc1	15µM*	16µM*	/	/	/	/
CCOC(=O)C1(CCOc2ccccc2)CCN(Cc2ccc(COC)o2)CC1	7.3µM*	?	-8%	-6%	?	-57*
c1ccc(CN2CCN(CCOCCOc3cccc4ccccc34)CC2)cc1	-9%	?	?	16µM*	18µM*	-81*
Cc1cc(-c2ccc(NC(=O)[C@@H]3CCCC[C@@H]3C(=O)O)c(C)c2)ccc1NC(=O)[C@@H]1CCCC[C@@H]1C(=O)O	?	?	-18%	-21%	15%	107
N#CCCn1c(=O)c(-c2ccc(F)cc2)nc2cnc(N3CCOCC3)nc21	6%	10%	/	/	/	/
Cc1cccc(NC(=O)c2ccc(S(=O)(=O)N3CCC(C)CC3)cc2)n1	?	16µM*	?	-1%	?	-12
CC(=O)c1ccc(NC(=O)C2CCN(S(=O)(=O)c3cccs3)CC2)cc1	?	?	-5%	0%	?	3
Cc1ccc(-c2ccc(/C=C3\SC(N4CCOCC4)=NC3=O)o2)cc1	10µM*	9.2µM*	8.2µM*	9.2µM*	?	-95*
CC(C)c1csc(CN2CCC(CO)(Cc3cccc(F)c3)CC2)n1	?	23µM*	-14%	0%	-17%	-59*
CN(c1cccc(NC(=O)CSc2ccc(Cl)cc2)c1)S(C)(=O)=O	10µM*	11µM*	?	?	?	-14
CC[C@@]12C(=O)N(c3ccc(C)cc3)C(=O)N1[C@H](c1ccc(OC)cc1)[C@@H]1C(=O)N(C(C)(C)C)C(=O)[C@@H]12	13%	1%	7%	0%	15%	14
Cc1cccc(CS(=O)(=O)c2ncc(Cl)c(C(=O)NCc3ccccc3)n2)c1	3.3µM*	2.6µM*	?	26µM*	?	-97*
Cc1cccc(C)c1NC(=O)c1cc(S(=O)(=O)N2CCc3ccccc3C2)ccc1F	18µM*	?	/	/	/	/
